Measurements published in PubChem BioAssay AID813 (Sanford-Burnham Center for Chemical Genomics, 2007).
In all, about 64,000 compounds went through this assay and fewer than 10 were called active.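 Rule for the calls: active = activation factor of at least 2 at 20 µM, relative to controls; inactive = the rest.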 The list is a sample of the results.

These compounds were tested against Alkaline phosphatase, tissue-nonspecific isozyme (Homo sapiens) (UniProt P05186) (assay: stimulation of alkaline phosphatase TNAP activity – biochemical, luminescent, intermediate phosphate acceptor level, primary screen (AID 813)). Conditions: purified TNAP, CDP-star luminescence, 100 mM DEA, 30 min; at 20 µM; hits give high values; scale: 0 levamisole-inhibited, 1 vehicle-only enzyme.
Alkaline phosphatase, tissue-nonspecific isozyme (Homo sapiens), sequence (P05186 whole entry, looked up): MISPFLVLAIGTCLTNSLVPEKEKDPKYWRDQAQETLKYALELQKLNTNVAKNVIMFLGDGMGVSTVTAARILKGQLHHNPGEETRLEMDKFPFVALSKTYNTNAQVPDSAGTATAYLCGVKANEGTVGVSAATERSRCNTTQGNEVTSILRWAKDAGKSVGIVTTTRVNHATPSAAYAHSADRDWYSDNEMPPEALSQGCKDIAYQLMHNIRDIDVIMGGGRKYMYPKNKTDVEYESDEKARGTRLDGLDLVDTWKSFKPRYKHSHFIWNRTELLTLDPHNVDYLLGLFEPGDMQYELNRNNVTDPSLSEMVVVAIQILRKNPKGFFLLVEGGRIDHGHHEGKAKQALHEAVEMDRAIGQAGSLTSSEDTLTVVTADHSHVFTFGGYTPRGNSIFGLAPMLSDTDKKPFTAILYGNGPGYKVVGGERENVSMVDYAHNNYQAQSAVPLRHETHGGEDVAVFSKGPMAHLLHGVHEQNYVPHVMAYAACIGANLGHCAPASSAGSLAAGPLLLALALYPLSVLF

Activation factor, inactive:
CC1(C)CC(=O)C2=C(C1)NCN(CCCN1CCOCC1)C2 0.9
CCn1cc(C(=O)NC2CCCCCC2)c(=O)c2cc(S(=O)(=O)N3CCCCC3)ccc21 0.9
O=C(CNC(=O)c1ccco1)OCC(=O)c1ccccc1 0.9
COC(=O)COc1ccc2oc(=O)cc(C)c2c1 1
Cc1ccccc1CSc1nnc(-c2cccnc2)n1N 0.9
Cc1ccc(S(=O)(=O)NCc2csc(C)n2)c(C)c1 0.9
CC1CCN(c2nc3c(c(=O)[nH]c(=O)n3C)n2CCCc2ccccc2)CC1 1
Nc1nonc1C(=O)NCCc1ccccc1 0.9
Cc1cc(N2CCCC2=O)cc(C)c1S(N)(=O)=O 0.9
CCCOc1ccc(CN(CCO)CCO)cc1C(=O)OC 0.9
Cc1cccc(N)c1SC1CCCCC1O (stereo not drawn) 0.9
Cc1ccc(S(=O)(=O)NCC(=O)OCC(=O)N2CCc3ccccc32)cc1 0.8
O=C1CC(Cc2ccccc2)C(=O)N1c1ccc(Cl)cn1 (stereo not drawn) 1
CCn1nnc(NC(=O)c2cc(Cl)c(OC)c(Cl)c2)n1 0.9
CCOc1ccc(N(CC(=O)OC)S(=O)(=O)c2c(C)noc2C)cc1 0.9
O=C(CN(Cc1ccccc1)C(=O)c1ccc2c(c1)OCCO2)NCc1ccc2c(c1)OCO2 0.9
Cc1cccc(OCc2nnc(SCC(=O)N3CCN(C(=O)c4ccco4)CC3)n2C)c1C 0.9
CCc1nc(C)cn1S(=O)(=O)c1cc(OC)c(C)cc1C 0.9
O=C(C1CCCO1)N(Cc1ccccc1)c1ccccc1 (stereo not drawn) 0.9
O=C(OC(C(=O)NC1CCCC1)c1ccc(F)cc1)c1ccno1 (stereo not drawn) 0.9
O=C(Nc1c(C(=O)N2CCCCC2)cnn1-c1ccccc1)c1ccco1 1
CCCNC(=O)C1CC(=O)N(c2ccc(OCC(=O)Nc3cccc(C)c3C)cc2)C1 (stereo not drawn) 1
Cc1nn(C)c(C)c1S(=O)(=O)N1CCc2ccccc21 1
CCOC(=O)C1C(=O)OC2(CCCC2)C1C(=O)OCC (stereo not drawn) 0.9
Cc1ccc(S(=O)(=O)N2CCC(C(=O)OCC(=O)N3CC(=O)Nc4ccccc43)CC2)cc1 0.9
Cc1ccc2c(C(=O)CN3CCCC3)c(C)[nH]c2c1 0.9
CCOC(=O)c1cccc(NC(=O)C2CCCN(S(=O)(=O)c3cnc[nH]3)C2)c1 (stereo not drawn) 0.9
CC(=O)NCC(=O)N(C)C(C(=O)Nc1ccc2c(c1)OCCO2)c1ccccc1 (stereo not drawn) 1
